Drawing on PubChem BioAssay AID485317 (Broad Institute, 2010), this text covers inhibition for 60 compounds.

The whole screen tested about 290,000 compounds, of which about 11,000 (3.8%) were called active. Only a selection was taken, and actives are over-represented in it overall. A number with no mark means an inactive call.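 The calls were made as follows: active = mean replicate inhibition above about 79%, with every replicate also reaching it (limit read from the data); inconclusive = only one of the two criteria met; inactive = mean below limit and not every replicate reaching it.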

The target in the experiment is FAD-linked sulfhydryl oxidase ALR (Homo sapiens) (UniProt P55789). Kind of experiment: ALR-catalysed DTT oxidation blockers – biochemical, H2O2 detection, HRP-luminol luminescence, single point, primary screen (AID 485317). Conditions: purified ALR, hits give high values, concentration not given here.
Sequence of FAD-linked sulfhydryl oxidase ALR (Homo sapiens) (P55789 whole entry, looked up): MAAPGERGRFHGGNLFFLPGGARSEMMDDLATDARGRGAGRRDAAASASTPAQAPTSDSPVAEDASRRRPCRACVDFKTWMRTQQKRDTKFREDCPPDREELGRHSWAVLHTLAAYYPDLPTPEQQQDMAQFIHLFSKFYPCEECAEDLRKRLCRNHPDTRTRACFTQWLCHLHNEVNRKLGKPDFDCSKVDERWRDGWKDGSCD
Usually inhibition stands for the change of the read-out against control, counted positive when it falls. In the case of `O=C(CN1CCN(c2ccccn2)CC1)Nc1ccc(Br)cc1`, the inhibition is -8.03%. For the compound `COc1cc(Cl)c(C)cc1NC(=O)CSc1nnc(CN2CCCC2)o1`, the inhibition is -7.65%. In the case of `CN(CC(=O)NC1CCN(Cc2ccccc2)CC1)S(=O)(=O)c1ccc(Cl)s1` it was -2.03%; in that of `Cc1ccc(NC(=O)CSc2sc3c(O)cc(=O)[nH]c3c2C#N)cc1C`, 98.4% (active).

`Cc1nc(NNC(=O)c2ccccc2)cc(-c2ccccc2)n1`: the inhibition was 90.8% (active).

As to `COc1cc(/C=C2/C(=O)NN(c3cccc(Cl)c3)C2=O)cc(Br)c1O`, the inhibition is 98.2% (active). In the case of `O=C(Nc1cccc(F)c1)c1cc(-c2ccco2)nc2ccccc12` it was 5.76%; in that of `C=CCn1c(C2CC(=O)N(c3ccc(C)cc3)C2)nc2ccccc21` (stereo not given), 87.3% (active). In the case of `Cc1ccnc(N2CCCC(C(=O)NC3CC3)C2)n1` (stereo not given) it was 1.74%; in that of `Cc1cc(Nc2ccccc2)n(C(=O)c2ccc(N)cc2)n1`, 28.5%; in that of `COc1ccc(C(=O)Oc2cc(/C=N/NS(=O)(=O)c3ccc(C)cc3)ccc2OC)cc1`, -2.65%.

On to `Cc1nc2ccccc2nc1N/N=C/c1ccc(O)cc1O`, for which the inhibition was 95.7% (active). The same measure for `COc1ccc(CCNC(=O)COC(=O)c2cnc(Cl)c(Cl)c2)cc1`: -2.44%; for `CCOc1ccc(C(C)=O)cc1COC(=O)CNC(=O)c1cccs1`: -1.95%.

With `CC(OC(=O)CCCOc1ccccc1)C(=O)Nc1ccc(Cl)cn1` (stereo not given), the inhibition was -0.655%. In the case of `Cc1ccc(CS(=O)Cc2ccc(C(=O)N3CCOCC3)o2)cc1` (stereo not given) it was -2.5%; in that of `CNS(=O)(=O)c1cccc(C(=O)OCCCC(=O)c2ccccc2)c1`, 1.28%. For `CC1=NNC(=O)C1CCC(=O)N/N=C\c1ccc(Cl)c(Cl)c1` (stereo not given), the inhibition is 56.7%. The same measure for `O=C(CN1CCCC1)N1CCN(c2ccccc2)CC1`: 23.5%; for `CC(=O)N1CCc2c(sc(NC(=O)CCS(=O)(=O)c3ccc(C)cc3)c2C(N)=O)C1`: -33.3%. Consider `O=S(=O)(c1cccc(-c2cn3ccccc3n2)c1)N1CCCC1`, for which the inhibition was 0.842%.

`Cc1ccccc1-c1cc(C(=O)NCC2CC2)n(CC2CC(c3cccnc3)=NO2)n1` (stereo not given): the inhibition was 10.4%. The same measure for `Cc1ccccc1-n1c(C)cc(/C=C2\NC(=O)NC2=O)c1C`: -11.5%.

Turning to `Cc1ccc(OCc2n[nH]c(=S)n2-c2ccc(C)cc2)cc1`, the inhibition was 47.3%. Take `Cc1ccc(OCC(=O)N2CCN(S(=O)(=O)c3ccc(Cl)s3)CC2)cc1C`: the inhibition was -2.26%. The same measure for `CCCCn1c(N)c(N(CCOC)C(=O)c2cccc(OCc3ccccc3)c2)c(=O)[nH]c1=O`: -0.129%; for `Cc1ccc(S(=O)(=O)NCC(=O)N2CCN(c3ccccn3)CC2)cc1`: 3.32%; for `O=C(/C=C/Sc1ncn[nH]1)c1ccc(Cl)cc1`: 98.6% (active). In the case of `NC(=O)CSc1nnc(NC(=O)c2ccc3ccccc3c2)s1` it was -2.49%.

On to `CN(C)CCCNC(=O)c1ccc2[nH]c3ccccc3c2c1`, for which the inhibition is -6.4%. The same measure for `O=C1CCCCC1Sc1ccc(Cl)cc1[N+](=O)[O-]` (stereo not given): -27.8%. As for `CC1CCN(C(=O)c2cccc(S(=O)(=O)N3CCCc4ccccc43)c2)CC1`, the inhibition is -15.4%.

For the compound `COc1ccc2ccn(C)c2c1`, the inhibition is 7.82%. The same measure for `CCOc1ccc(NC(=O)CSc2nc3c(c(=O)n2-c2ccccc2OC)SCC3)cc1`: 93.4% (active); for `O=C(COC(=O)c1cccnc1Cl)NC(=O)NC1CCCCC1`: -0.213%; for `CC(NC(=O)Nc1ccccc1)C(c1cccs1)N1CCN(c2ccccc2)CC1` (stereo not given): 1.95%.

Regarding `Cc1cc(/C=N/n2cnnc2)c(C)n1-c1cccc(C(=O)O)c1`, the inhibition is 2.1%. The same measure for `CCCC(=O)Nc1ncnc2c1ncn2[C@@H]1O[C@@H]2OP(=O)(O)OC[C@H]2[C@H]1OC(=O)CCC`: -3.4%; for `CC(C#N)OC(=O)c1cccnc1SCC(=O)Nc1ccc2c(c1)OCO2` (stereo not given): -10.2%. In the case of `Cc1ccc(C)c(-n2c(SCC(=O)O)nc3sc4c(c3c2=O)CCCC4)c1` it was 4.79%. In the case of `O=C1NN(c2ccccc2)C(=O)/C1=C/c1ccc(-c2cccc(C(=O)O)c2)o1` it was 98.7% (active); in that of `CCOC(=O)c1c(N)nn(C(=O)c2ccccc2)c1-c1ccccc1`, 3.16%.

With `O=C(N[C@@H](Cc1ccccc1)C(=O)OCc1ccccc1)c1nc[nH]c1C(=O)NC1CCNCC1`, the inhibition was 63.1%. The same measure for `Cc1[nH]c2ccccc2c1C(=O)CSCC(=O)O`: 98.3% (active). In the case of `CSCC(NS(=O)(=O)c1ccc(C)cc1)C(=O)O` (stereo not given) it was 19.4%; in that of `COc1ccc(-c2n[nH]c(C)c2-c2ccc(OC)c(OC)c2)c(O)c1`, 25.6%; in that of `Cc1cccc(N(CC(O)CN(C)C)S(=O)(=O)c2ccccc2)c1` (stereo not given), -4.54%.

Regarding `CC(=O)c1c(C)[nH]c(C(=O)CN2C(=O)NC(C)(C)C2=O)c1C`, the inhibition was 0.194%. In the case of `C=CCC(NCCCO)c1cccc(OC)c1OC` (stereo not given) it was 99.7% (active); in that of `O=C(CCNC(=O)c1ccc(Cl)cc1)NC1CCCc2ccccc21` (stereo not given), -6.93%; in that of `COC(=O)c1ccc(NS(=O)(=O)c2cc3c4c(c2)C(C)C(=O)N4CCC3)cc1` (stereo not given), -2.24%.

For `COc1ccc(Cl)cc1NC(=O)CN(C)C(=O)c1ccc2n[nH]nc2c1`, the inhibition is 2.11%. The same measure for `Cc1cc(Cl)ccc1NNC(=O)c1snnc1C`: 98.9% (active).

`CC(=O)Oc1cccc(N2C(=O)C3CC=C(Cl)CC3C2=O)c1` (stereo not given): the inhibition is -19%. For the compound `COc1ccccc1C(=O)Nc1ccc(OCC(=O)N2CCCCC2)cc1`, the inhibition was 2.28%. Take `C=CCC1(C(=O)N(C)Cc2ccccc2)CCN(C(=O)OC(C)(C)C)CC1`: the inhibition is -25%. The same measure for `C[C@H](CO)N1C[C@H](C)[C@@H](CN(C)S(=O)(=O)c2ccc(F)cc2)Oc2ccc(NC(=O)CCC(F)(F)F)cc2C1=O`: -3.84%. The same measure for `CC1=CC(C)(C)Nc2ccc(OC(=O)CN3C(=O)C4CCCCC4C3=O)cc21` (stereo not given): 85.4% (active); for `Cc1csc(NC(=O)CSc2nc(=O)n(CCCN(C)C)c3c2CCC3)n1`: -272%; for `O=C(Nc1nc(-c2cccnc2)cs1)c1ccccc1F`: 1.15%.
